The record followed here is the antibiotic and cytotoxicity screens of Wong et al. (2023).

Screen size: about 39,000 compounds; about 3,300 (8.5%) were called active. What follows is part of a selection rich in actives, with near analogues and random picks from the rest.

The test has as its system HepG2. Briefly: cytotoxicity call (relative viability < 0.9). As to conditions: 10 µM.
With `NCC(=O)NCC(=O)O`, the cytotoxicity call was “inactive”.

With `C[C@H]1CN([C@@H](C)CO)C(=O)Cc2cc(N(C)C)ccc2O[C@H]1CN(C)S(=O)(=O)c1ccc(Cl)cc1`, the cytotoxicity call was “active”. The entry for `CCOC(=O)N[C@H]1CCS(=O)(=O)C1` is “inactive”.

Take `CC(C)CC(=O)Nc1cncc(-c2ccc3[nH]nc(-c4nc5cncc(-c6cccc(F)c6)c5[nH]4)c3c2)c1`: the cytotoxicity call is “active”. Regarding `C[C@@H]1CCCCO[C@@H](CN(C)Cc2ccc(C(=O)O)cc2)[C@H](C)CN([C@@H](C)CO)C(=O)c2cc(NS(=O)(=O)c3cccs3)ccc2O1`, the cytotoxicity call was “inactive”.

For the compound `CN(C)CCOC(C)(c1ccccc1)c1ccccn1.O=C(O)CCC(=O)O` (centres undefined), the cytotoxicity call is “inactive”. For the compound `C[C@@H]1CCCCO[C@@H](CN(C)S(=O)(=O)c2ccc(Cl)cc2)[C@H](C)CN([C@@H](C)CO)C(=O)c2cc(NC(=O)Nc3ccc4c(c3)OCO4)ccc2O1`, the cytotoxicity call is “inactive”.

In the case of `C[C@@H]1CCCCO[C@@H](CN(C)CC2CCCCC2)[C@@H](C)CN([C@H](C)CO)C(=O)c2cc(NS(=O)(=O)c3ccc(Cl)cc3)ccc2O1`, the cytotoxicity call was “inactive”.

Take `CO[C@@H]1CN(C)C(=O)c2ccc(NS(C)(=O)=O)cc2OC[C@H](C)N(C(=O)C2CCCCC2)C[C@H]1C`: the cytotoxicity call is “inactive”. For `Cc1noc(C)c1S(=O)(=O)N(C)C[C@H]1Oc2ccc(NC(=O)Cn3cnnn3)cc2C(=O)N([C@H](C)CO)C[C@H]1C`, the cytotoxicity call was “inactive”.

For the compound `C[C@H]1CCCCO[C@@H](CN(C)C(=O)Nc2cccc3ccccc23)[C@@H](C)CN([C@@H](C)CO)C(=O)c2cc(NC(=O)C3CCCCC3)ccc2O1`, the cytotoxicity call was “inactive”.

Consider `CC(C)NC(=O)N(C)C[C@H]1OCCCC[C@@H](C)Oc2ccc(NC(=O)Nc3ccc(C(F)(F)F)cc3)cc2C(=O)N([C@@H](C)CO)C[C@H]1C`, for which the cytotoxicity call was “inactive”. The value for `C[C@H](CO)N1C[C@H](C)[C@H](CN(C)C(=O)c2cccc(F)c2)Oc2cc(C#CC3CC3)ccc2S1(=O)=O` was “inactive”; that for `Cc1ccc(S(=O)(=O)N[C@@H](Cc2ccccc2)C(=O)NCCCn2cc(-c3ccc(C(=O)NO)s3)nn2)cc1` was “inactive”. The value for `COc1cccc(-c2ccc3c(c2)O[C@H](CN(C)C(=O)C2CCOCC2)[C@@H](C)CN([C@H](C)CO)S3(=O)=O)c1` was “inactive”. The value for `COc1ccc(S(=O)(=O)Nc2ccc3c(c2)C(=O)N([C@H](C)CO)C[C@H](C)[C@H](CN(C)S(=O)(=O)c2cccs2)O3)cc1` was “inactive”; that for `Cc1ccc(S(=O)(=O)Nc2ccc3c(c2)CC(=O)N([C@H](C)CO)C[C@H](C)[C@@H](CN(C)S(C)(=O)=O)O3)cc1` was “inactive”. For `C=CCOC(=O)N(C)C[C@@H]1OCCCC[C@H](C)Oc2ccc(NC(=O)Nc3ccccc3)cc2C(=O)N([C@@H](C)CO)C[C@H]1C`, the cytotoxicity call is “inactive”. The value for `CC(C)CC#Cc1ccc2c(c1)O[C@@H](CN(C)C(=O)Cc1ccncc1)[C@@H](C)CN([C@@H](C)CO)S2(=O)=O` was “inactive”; that for `COc1ccc(S(=O)(=O)N(C)C[C@@H]2Oc3ncc(C#CC4(O)CCCC4)cc3C(=O)N([C@@H](C)CO)C[C@@H]2C)cc1` was “inactive”. The value for `C[C@@H]1CN([C@@H](C)CO)C(=O)Cc2cc(NC(=O)CCN3CCOCC3)ccc2O[C@@H]1CN(C)S(=O)(=O)c1cccs1` was “inactive”; that for `Cc1ccc(S(=O)(=O)N(C)C[C@H]2Oc3ncc(C#CCC(C)C)cc3C(=O)N([C@@H](C)CO)C[C@H]2C)cc1` was “active”; that for `C[C@@H]1CN([C@@H](C)CO)C(=O)c2cccc(NC(=O)Nc3ccccc3)c2O[C@@H]1CN(C)Cc1ccc(Oc2ccccc2)cc1` was “active”. The value for `C[C@@H]1CN([C@@H](C)CO)C(=O)Cc2cc(NC(=O)CCC(F)(F)F)ccc2O[C@@H]1CN(C)Cc1ccc(Cl)c(Cl)c1` was “active”; that for `Cc1noc(C)c1S(=O)(=O)N(C)C[C@@H]1OCCCC[C@@H](C)Oc2ccc(NC(=O)Nc3cccc4ccccc34)cc2C(=O)N([C@@H](C)CO)C[C@H]1C` was “inactive”; that for `C[C@@H]1CN([C@H](C)CO)C(=O)c2cccc(NC(=O)c3cnccn3)c2O[C@H]1CN(C)C(=O)Nc1ccc2c(c1)OCO2` was “inactive”.

In the case of `O=C(C=Cc1ccc(O)cc1)c1ccccc1O`, the cytotoxicity call was “inactive”. The entry for `O=C(N[C@@H]1CC[C@@H](CCn2cc(C3(O)CCCC3)nn2)O[C@H]1CO)C1CCOCC1` is “inactive”; for `Cc1ccc(S(=O)(=O)N(C)C[C@@H]2OCCCC[C@@H](C)Oc3ccc(NC(=O)NC4CCCCC4)cc3C(=O)N([C@@H](C)CO)C[C@H]2C)cc1` it is “inactive”.

For `C[C@@H]1CN([C@@H](C)CO)C(=O)c2cccc(NC(=O)c3ccc(-c4nccs4)cc3)c2O[C@H]1CN(C)C(=O)Nc1ccc(F)cc1`, the cytotoxicity call is “inactive”. For `Cc1ccc(S(=O)(=O)N(C)C[C@H]2OCCCC[C@H](C)Oc3ccc(NS(C)(=O)=O)cc3C(=O)N([C@H](C)CO)C[C@H]2C)cc1`, the cytotoxicity call is “inactive”. The entry for `C[C@@H]1[C@@H]([Si](C)(C)F)[C@H](CCO)O[C@@]12C(=O)N(Cc1ccccc1)c1ccc(N(C=O)c3ccccc3)cc12` is “inactive”; for `COC(=O)[C@H]1CCNCCC1=O` it is “inactive”; for `COc1cccc(NC(=O)N(C)C[C@H]2Oc3ncc(C#Cc4ccncc4)cc3C(=O)N([C@H](C)CO)C[C@H]2C)c1` it is “active”. Regarding `C[C@@]1(NC(=O)Cc2ccc(S(=O)(=O)N3CCOCC3)s2)CCS(=O)(=O)C1`, the cytotoxicity call was “inactive”.

Consider `COCC#Cc1ccc2c(c1)O[C@H](CN(C)S(=O)(=O)c1cccc(OC)c1)[C@H](C)CN([C@H](C)CO)S2(=O)=O`, for which the cytotoxicity call is “inactive”.

`C[C@@H]1CCCCO[C@H](CN(C)S(=O)(=O)c2ccc(F)cc2)[C@@H](C)CN([C@@H](C)CO)C(=O)c2cc(NC(=O)Cc3ccccc3)ccc2O1`: the cytotoxicity call is “active”.

`COc1ccc(S(=O)(=O)Nc2ccc3c(c2)C(=O)N([C@H](C)CO)C[C@@H](C)[C@H](CN(C)Cc2ccc(-c4ccccc4)cc2)O3)cc1`: the cytotoxicity call is “inactive”. On to `C[C@@H]1CCCCO[C@@H](CN(C)C(=O)Nc2ccccc2)[C@@H](C)CN([C@@H](C)CO)C(=O)c2cc(NC(=O)CCC(F)(F)F)ccc2O1`, for which the cytotoxicity call is “inactive”. The value for `O=C1CNCCN1C1CCCC1` was “inactive”; that for `Nc1nc(N)c2c(n1)CCCC2` was “inactive”; that for `O=C(C[C@H]1CC[C@@H]2[C@H](COC[C@@H](O)CN2S(=O)(=O)c2ccccc2)O1)N[C@@H]1CCN(Cc2ccccc2)C1` was “inactive”. Regarding `C[C@H](CO)N1C[C@H](C)[C@@H](CN(C)CC2CCCCC2)OCCCC[C@H](C)Oc2ccc(NC(=O)Cc3ccccc3)cc2C1=O`, the cytotoxicity call is “inactive”. With `CN(C)CCC=C1c2ccccc2COc2ccccc21.Cl`, the cytotoxicity call is “active”. The entry for `COc1ccccc1S(=O)(=O)N[C@@H]1C=C[C@@H](CC(=O)N2CCN(C)CC2)O[C@@H]1CO` is “inactive”. Take `COc1ccc(NC(=O)Nc2cccc3c2O[C@@H](CN(C)Cc2ccc(Oc4ccccc4)cc2)[C@H](C)CN([C@@H](C)CO)C3=O)cc1`: the cytotoxicity call was “active”. On to `C[C@H]1CCCCO[C@@H](CN(C)S(=O)(=O)c2ccccc2)[C@@H](C)CN([C@@H](C)CO)C(=O)c2cc(NC(=O)Nc3ccccc3)ccc2O1`, for which the cytotoxicity call is “inactive”. The value for `CCC1OC(=O)C(C)C(OC2CC(C)(OC)C(O)C(C)O2)C(C)C(OC2OC(C)CC(N(C)C)C2O)C(C)(O)CC(C)C(=O)C(C)C(O)C1(C)O` (centres undefined) was “inactive”. In the case of `C[C@H]1CN([C@@H](C)CO)C(=O)c2c(c3ccccc3n2C)-c2ccccc2CO[C@H]1CN(C)C(=O)c1cc(Cl)cc(Cl)c1`, the cytotoxicity call was “inactive”. In the case of `CN1C(=O)c2cc(NC(=O)C3CCOCC3)ccc2OC[C@H]2O[C@H](CC(=O)NCc3ccccc3F)CC[C@@H]21`, the cytotoxicity call was “inactive”. For `O=C(Nc1cc(Cl)ccc1Cl)c1cc(Br)ccc1NS(=O)(=O)c1ccc(Cl)c([N+](=O)[O-])c1`, the cytotoxicity call was “active”. The entry for `NC1CCC(N[C@@H]2C[C@H]2c2ccccc2)CC1` (some centres undefined) is “inactive”; for `C[C@@H]1CN([C@@H](C)CO)C(=O)c2cc(C#Cc3ccccc3F)cnc2O[C@H]1CN(C)S(=O)(=O)c1ccccc1F` it is “active”; for `C[C@H]1CN([C@@H](C)CO)C(=O)Cc2cc(NC(=O)CCCCCC(=O)Nc3ccccc3N)ccc2O[C@H]1CN(C)Cc1ccc(-c2ccccc2)cc1` it is “active”.

`C[C@@H]1CN([C@@H](C)CO)C(=O)Cc2cc(NC(=O)Nc3ccc(C(F)(F)F)cc3)ccc2O[C@H]1CN(C)C(=O)Nc1cccc2ccccc12`: the cytotoxicity call is “inactive”. The entry for `COCC#Cc1ccc2c(c1)O[C@H](CN(C)C(=O)Nc1ccccc1F)[C@@H](C)CN([C@H](C)CO)S2(=O)=O` is “inactive”.

Turning to `C[C@H](CO)N1C[C@H](C)[C@@H](CN(C)Cc2ccc3c(c2)OCO3)OCCCC[C@H](C)Oc2ccc(NC(=O)C3CCCCC3)cc2C1=O`, the cytotoxicity call is “inactive”. On to `C[C@@H]1CN([C@H](C)CO)C(=O)Cc2cc(NC(=O)CCC(F)(F)F)ccc2O[C@H]1CN(C)Cc1ccc(-c2ccccc2)cc1`, for which the cytotoxicity call was “active”. The entry for `COc1cc2c(cc1OC)-c1onc(-c3ccc(OCCO[Si](C(C)C)(C(C)C)C(C)C)cc3)c1CCCN(C[C@@H](C)O)CC2` is “inactive”; for `C[C@H]1CN([C@@H](C)CO)C(=O)c2cc(NC(=O)Nc3ccc4c(c3)OCO4)ccc2O[C@@H]1CN(C)Cc1ccc(Cl)c(Cl)c1` it is “inactive”. The value for `CCCn1c(=O)[nH]c2nc(-c3ccc(S(=O)(=O)N4CCN(c5ccc(Cl)cc5)CC4)cc3)[nH]c2c1=O` was “inactive”. Take `C[C@H](CO)N1C[C@H](C)[C@H](CN(C)Cc2ccncc2)Oc2ccc(NS(=O)(=O)c3cccs3)cc2C1=O`: the cytotoxicity call was “inactive”. The entry for `COCC(=O)Nc1ccc2c(c1)C(=O)N(C)C[C@H](OC)[C@H](C)CN(Cc1cccc(F)c1)[C@H](C)CO2` is “inactive”; for `Cc1ccc(S(=O)(=O)N(C)C[C@H]2OCCCC[C@H](C)Oc3ccc(NC(=O)Nc4ccccc4)cc3C(=O)N([C@@H](C)CO)C[C@@H]2C)cc1` it is “inactive”.
